The source of these data is PubChem BioAssay (EPA / NIEHS).

Molecules are shown by their SMILES. Inconclusive results are not listed. Calls of active or inactive are those of the source. The calls were made as follows, unless noted: active = hit-call score of the fitted dose curve at least 0.9, where 1 is the maximum; inactive = score below 0.9.

Assay [1] concerns the target Glucocorticoid receptor (Homo sapiens) (UniProt P04150). As to the kind of experiment: ATG_GR_TRANS: Attagene TRANS-FACTORIAL HepG2 Assay for human Glucocorticoid Receptor (GR) (AID 2282978; active = hit-call score of the fitted dose curve at least 0.9, where 1 is the maximum;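 also: activators score as hits since higher reporter transcript over DMSO is fitted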). The conditions noted are these: HepG2 Attagene TRANS GR reporter, mRNA transcription. The gist of the method:
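Transiently transfected HepG2 cells express chimeric NR-GAL4 proteins acting on GAL4-UAS reporter units. Compounds are applied for 24 h. mRNA induction over DMSO is measured by capillary electrophoresis.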

The target in assay [2] is Oxysterols receptor LXR-alpha (Homo sapiens) (UniProt Q13133). As to the kind of experiment: ATG_LXRa_TRANS: Attagene TRANS-FACTORIAL HepG2 Assay for human Liver X Receptor alpha (LXRa) (AID 2282980; active = hit-call score of the fitted dose curve at least 0.9, where 1 is the maximum). The conditions noted are these: HepG2 Attagene TRANS reporter, LXRa transactivation. The gist of the method: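 HepG2 cells transiently transfected with GAL4-UAS reporter units for chimeric NR-Gal4 proteins, exposed to chemicals for 24 h. Reporter mRNA quantified by RT-PCR and capillary electrophoresis; gain of signal fitted relative to DMSO.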
Chain of Oxysterols receptor LXR-alpha (Homo sapiens) (Q13133 whole entry, looked up, the tested form may be a part): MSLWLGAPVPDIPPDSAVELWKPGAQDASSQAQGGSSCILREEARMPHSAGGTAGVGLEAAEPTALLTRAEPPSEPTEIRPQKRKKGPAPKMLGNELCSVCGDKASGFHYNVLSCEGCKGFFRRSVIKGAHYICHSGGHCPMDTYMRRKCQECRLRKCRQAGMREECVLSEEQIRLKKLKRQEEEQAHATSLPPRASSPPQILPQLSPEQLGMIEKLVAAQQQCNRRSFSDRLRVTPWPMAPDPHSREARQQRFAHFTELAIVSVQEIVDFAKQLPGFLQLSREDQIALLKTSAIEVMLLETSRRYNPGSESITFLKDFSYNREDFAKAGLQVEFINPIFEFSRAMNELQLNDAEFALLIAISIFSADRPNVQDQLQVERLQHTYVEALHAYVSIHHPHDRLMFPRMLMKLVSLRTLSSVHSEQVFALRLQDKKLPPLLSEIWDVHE

In assay [3] the target is Oxysterols receptor LXR-beta (Homo sapiens) (UniProt P55055). As to the kind of experiment: ATG_LXRb_TRANS: Attagene TRANS-FACTORIAL HepG2 Assay for human Liver X Receptor beta (LXRb) (AID 2282981; active = hit-call score of the fitted dose curve at least 0.9, where 1 is the maximum). To be noted: HepG2 Attagene TRANS GAL4-LXRb reporter, mRNA. An outline of the steps:
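HepG2 cells transiently transfected with GAL4-UAS reporter units for chimeric NR-Gal4 proteins, dosed for 24 h. Reporter transcripts measured by RT-PCR and capillary electrophoresis; gain-of-signal fitting relative to DMSO.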

The target of assay [4] is Hepatocyte nuclear factor 4-alpha (Homo sapiens) (UniProt P41235). As to the kind of experiment: ATG_HNF4a_TRANS: Attagene TRANS-FACTORIAL HepG2 Assay for human Hepatocyte Nuclear Factor 4 alpha (HNF4a) (AID 2282982; active = hit-call score of the fitted dose curve at least 0.9, where 1 is the maximum). The conditions noted are these: HepG2 HNF4a transactivation reporter, mRNA readout. An outline of the steps:
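HepG2 cells transiently transfected with HNF4a-Gal4 chimera and GAL4-UAS reporter units, dosed for 24 h. Reporter mRNA measured by RT-PCR, fluorescent primer extension and capillary electrophoresis; gain-of-signal fitted relative to DMSO.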

The nature of assay [5]: ATG_M_32_TRANS: Attagene TRANS-FACTORIAL HepG2 Assay for M32 Transcription Factor (Internal Marker) (AID 2282984; active = hit-call score of the fitted dose curve at least 0.9, where 1 is the maximum). To be noted: HepG2 Attagene TRANS M32 internal marker reporter. An outline of the steps:
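HepG2 cells transiently transfected with GAL4-UAS reporter units, dosed for 24 hours. Reporter mRNA quantified by RT-PCR, 6-FAM labelling, HpaI digestion and capillary electrophoresis; internal-marker signal fitted upward relative to DMSO.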

The target in assay [6] is Nuclear receptor subfamily 4 group A member 2 (Homo sapiens) (UniProt P43354). As to the kind of experiment: ATG_NURR1_TRANS: Attagene TRANS-FACTORIAL HepG2 Assay for human Nuclear Receptor Related Protein 1 (NURR1) (AID 2282985; active = hit-call score of the fitted dose curve at least 0.9, where 1 is the maximum). The conditions noted are these: HepG2 Attagene TRANS reporter, mRNA readout. An outline of the steps:
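HepG2 cells transiently transfected with NURR1-Gal4 chimera and GAL4-UAS reporter units; after 24 hr compound exposure, reporter mRNA quantified by RT-PCR and capillary electrophoresis; gain of signal fitted against DMSO.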

Assay [7] addresses Transcriptional activator Myb (Homo sapiens) (UniProt P10242). As to the kind of experiment: ATG_Myb_CIS: Attagene CIS-FACTORIAL HepG2 Assay for human Myeloblastosis (Myb) Proto-Oncogene Transcription Factor (AID 2282986). The conditions noted are these: HepG2 Attagene CIS-FACTORIAL Myb reporter transcription; actives raise or lower the signal. An outline of the steps: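 Using HepG2 liver cells bearing transiently transfected cis-promoter reporter constructs, the assay measures induction or loss of reporter mRNA after 24 hours of dosing. Detection used fluorescently labeled RT-PCR products separated by capillary electrophoresis.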

Assay [8] concerns the target Nuclear respiratory factor 1 (Homo sapiens) (UniProt Q16656). As to the kind of experiment: ATG_NRF1_CIS: Attagene CIS-FACTORIAL HepG2 Assay for human Nuclear Respiratory Factor 1 (NRF1) Orphan Gene (AID 2282987). The conditions noted are these: HepG2 NRF1 cis-element reporter, Attagene multiplex; actives raise or lower the signal. The gist of the method:
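Reporter mRNA induction or loss in HepG2 cells after 24 h dosing; cis-regulated reporter constructs report endogenous transcription-factor activity. Quantified by RT-PCR/capillary electrophoresis fluorescence, DMSO-referenced.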

A short description of assay [9]: ATG_NFI_CIS: Attagene CIS-FACTORIAL HepG2 Assay for human Nuclear Factor I (NFI) (AID 2282989). The conditions noted are these: HepG2 cis-regulatory reporter, NFI response element transcription; actives raise or lower the signal. The gist of the method:
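Cells: human liver HepG2, transiently transfected with promoter-regulated reporter transcription units. Exposure 24 h. Detection: fluorescent RT-PCR products separated by capillary electrophoresis, normalised to DMSO negative control.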

In assay [10] the target is Myc proto-oncogene protein (Homo sapiens) (UniProt P01106). As to the kind of experiment: ATG_Myc_CIS: Attagene CIS-FACTORIAL HepG2 Assay for human Myelocytomatosis (Myc) Proto-Oncogene Transcription Factor (AID 2282990). To be noted: HepG2, Attagene cis-reporter transcription factor activity; actives raise or lower the signal. The gist of the method: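 Read-out: fluorescent reporter mRNA fragments resolved by capillary electrophoresis after RT-PCR. Human HepG2 liver cells carried transfected cis-element reporter units and were dosed for 24 h. Gain or loss of signal fitted relative to DMSO baseline.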
Chain of Myc proto-oncogene protein (Homo sapiens) (P01106 whole entry, looked up, the tested form may be a part): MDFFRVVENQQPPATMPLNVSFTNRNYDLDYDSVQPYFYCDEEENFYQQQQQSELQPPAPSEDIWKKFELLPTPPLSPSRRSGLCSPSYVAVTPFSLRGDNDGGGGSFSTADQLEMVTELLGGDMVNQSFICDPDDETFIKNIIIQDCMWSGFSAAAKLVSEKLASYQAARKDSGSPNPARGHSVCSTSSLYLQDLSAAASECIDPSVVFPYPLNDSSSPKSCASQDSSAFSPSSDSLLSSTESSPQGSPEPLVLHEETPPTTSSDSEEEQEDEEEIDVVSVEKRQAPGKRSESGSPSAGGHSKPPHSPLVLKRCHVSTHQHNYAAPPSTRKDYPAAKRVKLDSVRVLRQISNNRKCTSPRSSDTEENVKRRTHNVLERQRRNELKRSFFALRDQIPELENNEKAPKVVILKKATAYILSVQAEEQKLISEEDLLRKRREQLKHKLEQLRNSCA

Assay [11] is described as follows: ATG_NF_kB_CIS: Attagene CIS-FACTORIAL HepG2 Assay for human Nuclear Factor Kappa B (NF-kB) (AID 2282991). To be noted: HepG2 Attagene cis-factorial NF-kB reporter mRNA; actives raise or lower the signal. An outline of the steps:
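DMSO served as negative control and baseline for bidirectional curve fitting. Transiently transfected HepG2 cells were dosed for 24 h, then reporter transcripts were measured by RT-PCR with capillary electrophoresis detection.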

Assay [12] in a line: ATG_NRF2_ARE_CIS: Attagene CIS-FACTORIAL HepG2 Assay for human Nuclear Factor Erythroid 2 Related Factor 2 (NFR2) response to Antioxidant Response Elements (ARE) (AID 2282992).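 As to AC50: reporter mRNA level measured by RT-PCR and capillary electrophoresis fluorescence.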 The conditions noted are these: HepG2 Attagene ARE/NRF2 reporter, transcription factor activity; actives raise or lower the signal. An outline of the steps:
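HepG2 cells transiently transfected with multiplexed cis-regulated reporter transcription units measure endogenous transcription factor activity. Reporter mRNA at 24 h is quantified by RT-PCR, fluorescent labelling and capillary electrophoresis, with bidirectional fitting relative to DMSO.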

Assay [13] can be described thus: ATG_Oct_MLP_CIS: Attagene CIS-FACTORIAL HepG2 Assay for human Octamer-Binding Transcription Factor (Oct) (AID 2282993). The conditions noted are these: HepG2 Attagene cis-factorial Oct reporter, mRNA; actives raise or lower the signal. An outline of the steps:
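HepG2, transient MRTU transfection, cis promoter elements; 24 h dosing; RT-PCR/CE fluorescence read-out of reporter mRNA; fit both directions vs DMSO.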

Assay [14] concerns the target Cellular tumor antigen p53 (Homo sapiens) (UniProt P04637). As to the kind of experiment: ATG_p53_CIS: Attagene CIS-FACTORIAL HepG2 Assay for human p53 Transcription Factor (AID 2282994). The conditions noted are these: HepG2 p53 cis-element reporter, Attagene mRNA; actives raise or lower the signal. An outline of the steps:
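HepG2 cells transiently transfected with multiplexed cis-regulated reporter transcription units read endogenous TF activity. After 24 h compound exposure, reporter mRNA was quantified by RT-PCR, fluorescent labelling, HpaI digestion and capillary electrophoresis; bidirectional fits versus DMSO baseline.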

Assay [15] is described as follows: BSK_3C_TissueFactor: BioMAP Diversity Plus: 3C Assay for Tissue Factor Biomarker Activity (AID 2282997). The conditions noted are these: BioMAP 3C HUVEC, tissue factor biomarker readout; actives raise or lower the signal. The gist of the method: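 HUVEC were treated 24 h, then surface tissue factor measured by ELISA and fitted bidirectionally against DMSO. Parallel SRB total-protein staining assessed overt cytotoxicity at the same time point.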

The nature of assay [16]: BSK_3C_uPAR: BioMAP Diversity Plus: 3C Assay for Urokinase-type plasminogen activator receptor (uPAR) Biomarker Activity (AID 2282998). To be noted: BioMAP 3C HUVEC, uPAR biomarker ELISA; actives raise or lower the signal. An outline of the steps:
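A multiplexed primary-cell system built on human umbilical vein endothelium was used, with chemical present for 24 h before reading. Cell-surface uPAR was detected by ELISA; signal change in either direction counted against DMSO.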

Assay [17] in a line: ATG_Hpa5_TRANS: Attagene TRANS-FACTORIAL HepG2 Assay for human GAL4-Hpa5 Hepatocyte Transcription Factor Basal Promoter (AID 2282975; active = hit-call score of the fitted dose curve at least 0.9, where 1 is the maximum;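 also: hits are increases in reporter mRNA over DMSO baseline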). The conditions noted are these: HepG2 Attagene GAL4-Hpa5 transcription reporter. An outline of the steps: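 Basal-promoter GAL4 background control within the HepG2 trans-factorial panel of transiently transfected reporter units. Reporter mRNA is measured 24 h after dosing by RT-PCR and capillary electrophoresis, fitted for gain of signal versus DMSO.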

Assay [18] addresses Bile acid receptor (Homo sapiens) (UniProt Q96RI1). As to the kind of experiment: ATG_FXR_TRANS: Attagene TRANS-FACTORIAL HepG2 Assay for Farnesoid X Receptor (FXR) (AID 2282979; active = hit-call score of the fitted dose curve at least 0.9, where 1 is the maximum;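 also: hits raise reporter mRNA above DMSO so AC50 marks FXR activation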). To be noted: HepG2 Attagene TRANS FXR-GAL4 reporter transcription. The gist of the method:
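HepG2 cells were transiently transfected with GAL4-UAS reporters driven by chimeric NR-Gal4 proteins and dosed for 24 h. Reporter mRNA was quantified by RT-PCR, fluorescent labelling, HpaI digestion and capillary electrophoresis, with gain of signal scored versus DMSO.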

Assay [19] is described as follows: ATG_GAL4_TRANS: Attagene TRANS-FACTORIAL HepG2 Assay for GAL4 (Internal Marker) (AID 2282976; active = hit-call score of the fitted dose curve at least 0.9, where 1 is the maximum). The conditions noted are these: HepG2 Attagene TRANS GAL4 internal marker reporter. An outline of the steps:
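Background-control readout: GAL4-UAS reporter transcript in transiently transfected HepG2 cells after 24 h compound exposure. Measured by RT-PCR, 6-FAM primer extension, HpaI digest and capillary electrophoresis; gain-of-signal fit versus DMSO.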

Assay [20] can be described thus: ATG_M_06_TRANS: Attagene TRANS-FACTORIAL HepG2 Assay for M06 Transcription Factor (Internal Marker) (AID 2282983; active = hit-call score of the fitted dose curve at least 0.9, where 1 is the maximum;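 also: reporter transcript level by RT-PCR then capillary electrophoresis fluorescence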). The conditions noted are these: HepG2 Attagene TRANS M06 internal marker reporter. The gist of the method:
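HepG2 cells transiently transfected with GAL4-UAS multiple reporter units, dosed 24 h. Reporter RNA reverse-transcribed, PCR-amplified, 6-FAM-labeled, HpaI-digested and quantified by capillary electrophoresis; this internal-marker signal fitted upward relative to DMSO.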

Chain of Transcriptional activator Myb (Homo sapiens) (P10242 whole entry, looked up): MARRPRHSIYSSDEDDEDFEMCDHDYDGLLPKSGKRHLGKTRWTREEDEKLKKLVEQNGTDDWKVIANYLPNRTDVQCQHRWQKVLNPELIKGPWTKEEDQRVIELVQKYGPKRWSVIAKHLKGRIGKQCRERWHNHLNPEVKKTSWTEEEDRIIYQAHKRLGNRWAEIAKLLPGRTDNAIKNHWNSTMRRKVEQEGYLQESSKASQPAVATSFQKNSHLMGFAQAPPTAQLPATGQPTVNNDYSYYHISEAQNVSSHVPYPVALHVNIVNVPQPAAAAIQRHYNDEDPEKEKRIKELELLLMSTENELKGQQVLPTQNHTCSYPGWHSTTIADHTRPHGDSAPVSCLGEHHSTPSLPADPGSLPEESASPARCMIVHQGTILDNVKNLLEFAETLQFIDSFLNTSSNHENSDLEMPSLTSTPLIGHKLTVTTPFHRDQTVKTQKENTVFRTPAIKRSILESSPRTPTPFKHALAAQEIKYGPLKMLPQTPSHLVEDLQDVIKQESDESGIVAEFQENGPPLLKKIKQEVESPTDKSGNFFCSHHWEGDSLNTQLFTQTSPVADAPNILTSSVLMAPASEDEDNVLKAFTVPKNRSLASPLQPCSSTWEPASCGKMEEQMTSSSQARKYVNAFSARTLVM
Chain of Hepatocyte nuclear factor 4-alpha (Homo sapiens) (P41235 whole entry, looked up, the tested form may be a part): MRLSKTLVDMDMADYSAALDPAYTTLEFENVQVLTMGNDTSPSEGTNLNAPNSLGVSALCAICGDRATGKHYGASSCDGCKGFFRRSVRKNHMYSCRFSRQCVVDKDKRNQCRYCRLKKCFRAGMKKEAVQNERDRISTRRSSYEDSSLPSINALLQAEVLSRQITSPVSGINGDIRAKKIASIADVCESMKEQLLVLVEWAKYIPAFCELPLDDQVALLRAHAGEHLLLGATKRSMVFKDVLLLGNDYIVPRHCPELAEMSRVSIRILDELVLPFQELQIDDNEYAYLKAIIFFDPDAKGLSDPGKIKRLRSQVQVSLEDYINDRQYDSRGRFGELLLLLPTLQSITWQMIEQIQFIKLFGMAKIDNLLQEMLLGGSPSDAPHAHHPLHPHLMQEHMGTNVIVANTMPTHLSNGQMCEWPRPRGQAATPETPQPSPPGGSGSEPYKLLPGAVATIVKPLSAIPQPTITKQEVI
Chain of Glucocorticoid receptor (Homo sapiens) (P04150 whole entry, looked up, the tested form may be a part): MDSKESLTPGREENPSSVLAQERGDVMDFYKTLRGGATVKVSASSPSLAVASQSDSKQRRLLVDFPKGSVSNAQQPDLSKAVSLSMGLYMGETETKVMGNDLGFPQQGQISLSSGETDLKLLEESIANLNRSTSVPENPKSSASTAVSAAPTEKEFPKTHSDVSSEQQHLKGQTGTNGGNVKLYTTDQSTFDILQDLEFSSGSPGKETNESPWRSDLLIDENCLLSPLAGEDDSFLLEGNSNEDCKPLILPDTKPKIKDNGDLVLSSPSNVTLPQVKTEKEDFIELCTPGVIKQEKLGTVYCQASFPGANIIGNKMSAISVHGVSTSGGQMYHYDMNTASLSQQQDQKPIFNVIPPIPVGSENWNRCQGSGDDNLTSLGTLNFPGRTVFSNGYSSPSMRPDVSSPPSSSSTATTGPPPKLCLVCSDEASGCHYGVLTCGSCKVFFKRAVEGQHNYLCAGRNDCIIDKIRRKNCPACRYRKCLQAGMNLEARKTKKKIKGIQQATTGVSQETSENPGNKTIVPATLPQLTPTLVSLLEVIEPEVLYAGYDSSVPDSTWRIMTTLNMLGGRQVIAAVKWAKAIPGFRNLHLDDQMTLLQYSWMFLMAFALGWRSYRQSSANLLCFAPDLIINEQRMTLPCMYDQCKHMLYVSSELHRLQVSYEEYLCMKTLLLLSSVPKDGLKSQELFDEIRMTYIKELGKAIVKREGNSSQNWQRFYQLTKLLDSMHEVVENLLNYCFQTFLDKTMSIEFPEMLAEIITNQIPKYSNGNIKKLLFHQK
Chain of Oxysterols receptor LXR-beta (Homo sapiens) (P55055 whole entry, looked up, the tested form may be a part): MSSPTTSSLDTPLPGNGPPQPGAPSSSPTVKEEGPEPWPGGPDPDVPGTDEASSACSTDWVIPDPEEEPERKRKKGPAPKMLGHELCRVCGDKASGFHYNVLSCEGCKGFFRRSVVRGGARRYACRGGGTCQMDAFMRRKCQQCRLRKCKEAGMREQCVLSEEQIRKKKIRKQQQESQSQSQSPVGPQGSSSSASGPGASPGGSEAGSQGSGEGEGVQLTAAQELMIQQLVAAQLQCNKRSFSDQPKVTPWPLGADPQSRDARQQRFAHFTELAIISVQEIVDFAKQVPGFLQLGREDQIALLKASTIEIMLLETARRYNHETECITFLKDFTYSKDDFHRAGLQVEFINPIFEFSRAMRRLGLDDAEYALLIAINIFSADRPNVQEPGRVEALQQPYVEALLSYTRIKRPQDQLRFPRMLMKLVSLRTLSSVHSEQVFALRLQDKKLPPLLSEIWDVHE
Chain of Nuclear receptor subfamily 4 group A member 2 (Homo sapiens) (P43354 whole entry, looked up, the tested form may be a part): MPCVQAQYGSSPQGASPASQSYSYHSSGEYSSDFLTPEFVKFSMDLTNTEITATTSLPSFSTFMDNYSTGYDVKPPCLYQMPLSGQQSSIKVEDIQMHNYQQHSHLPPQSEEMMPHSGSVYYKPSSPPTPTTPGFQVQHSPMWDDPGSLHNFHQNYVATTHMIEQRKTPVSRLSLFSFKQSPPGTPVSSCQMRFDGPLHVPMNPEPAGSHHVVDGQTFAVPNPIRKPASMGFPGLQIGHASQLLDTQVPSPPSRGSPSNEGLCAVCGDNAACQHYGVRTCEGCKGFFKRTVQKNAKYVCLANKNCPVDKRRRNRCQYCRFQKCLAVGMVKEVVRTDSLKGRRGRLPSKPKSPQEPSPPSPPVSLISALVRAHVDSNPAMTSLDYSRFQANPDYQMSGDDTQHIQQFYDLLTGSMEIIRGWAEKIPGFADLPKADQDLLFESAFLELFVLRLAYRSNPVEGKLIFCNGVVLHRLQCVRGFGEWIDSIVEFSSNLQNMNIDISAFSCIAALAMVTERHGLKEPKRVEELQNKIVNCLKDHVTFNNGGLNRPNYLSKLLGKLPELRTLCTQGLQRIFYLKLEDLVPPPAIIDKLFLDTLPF
Chain of Nuclear respiratory factor 1 (Homo sapiens) (Q16656 whole entry, looked up): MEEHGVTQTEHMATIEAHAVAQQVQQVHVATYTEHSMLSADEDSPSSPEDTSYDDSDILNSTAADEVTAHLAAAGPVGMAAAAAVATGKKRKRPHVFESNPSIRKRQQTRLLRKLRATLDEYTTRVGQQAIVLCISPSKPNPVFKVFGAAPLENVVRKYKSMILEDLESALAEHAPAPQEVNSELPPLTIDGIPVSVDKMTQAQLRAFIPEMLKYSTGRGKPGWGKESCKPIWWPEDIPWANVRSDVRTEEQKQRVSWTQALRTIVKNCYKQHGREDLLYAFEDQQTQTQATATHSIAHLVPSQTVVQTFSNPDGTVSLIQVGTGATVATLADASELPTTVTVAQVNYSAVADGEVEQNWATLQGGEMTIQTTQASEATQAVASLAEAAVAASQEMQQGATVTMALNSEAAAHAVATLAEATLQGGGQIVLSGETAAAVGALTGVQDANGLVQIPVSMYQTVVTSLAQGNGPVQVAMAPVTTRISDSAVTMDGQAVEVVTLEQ
Chain of Cellular tumor antigen p53 (Homo sapiens) (P04637 whole entry, looked up): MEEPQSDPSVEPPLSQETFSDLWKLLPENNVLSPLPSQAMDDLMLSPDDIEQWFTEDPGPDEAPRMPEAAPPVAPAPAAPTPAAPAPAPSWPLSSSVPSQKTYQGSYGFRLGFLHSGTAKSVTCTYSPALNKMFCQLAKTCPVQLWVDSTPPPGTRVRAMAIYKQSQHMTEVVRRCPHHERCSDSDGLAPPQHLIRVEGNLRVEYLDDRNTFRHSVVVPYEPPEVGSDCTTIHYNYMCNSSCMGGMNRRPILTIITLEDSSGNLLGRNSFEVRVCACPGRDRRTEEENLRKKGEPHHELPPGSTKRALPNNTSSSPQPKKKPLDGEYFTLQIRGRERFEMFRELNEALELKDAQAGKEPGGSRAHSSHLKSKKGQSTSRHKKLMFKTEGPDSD

With `N#CN=C1SCCN1Cc1ccc(Cl)nc1`, the result in [1], in assay [2], in [3], in assay [4], in assay [5] and in assay [6] was inactive. Also, the result in assay [7], in assay [8], in [9], in assay [10], in [11] and in [13] was inactive. For the same molecule, the molecule was classed as inactive in [14], in assay [15] and in [16]. Moreover, the AC50 in assay [12] is 50 µM (active).
For `CCCN(CC)CC1COC2(CCC(C(C)(C)C)CC2)O1` (centres undefined), the call in assay [17], in assay [1], in [2], in assay [3], in [4] and in [5] was inactive. The molecule was called inactive in assay [7], in assay [8], in assay [9], in [11], in assay [14] and in assay [15]. Moreover, the outcome in [16] was inactive. In addition, the AC50 is 5.91 µM (active) in assay [12] and 14.5 µM (active) in assay [13].
Take `COc1cc(OC)nc(NC(=O)NS(=O)(=O)c2ncccc2OCC(F)(F)F)n1`: the outcome in assay [1], in assay [18], in assay [2], in [3], in assay [5] and in assay [6] was inactive. The call in assay [7], in [8], in assay [9], in assay [11], in assay [12] and in [13] was inactive. Besides, the call in assay [14], in [15] and in assay [16] was inactive.
`N#Cc1c[nH]cc1-c1cccc2c1OC(F)(F)O2`: the molecule was classed as inactive in assay [19], in assay [1], in assay [2], in [3], in [4] and in [20]. Also, the molecule was classed as inactive in assay [5], in [7], in assay [8], in assay [9], in assay [10] and in [11]. Also, the molecule was classed as inactive in assay [14] and in assay [15]. Also, the concentration at half-maximal activity (AC50) in assay [6] is 7.82 µM (active); in assay [12], 13.2 µM (active); in assay [13], 13.9 µM (active); in assay [16], 12.8 µM (active).
